PubChem BioAssay (Tox21)
Unmarked numbers belong to inactive results. Results filed as inconclusive are left out. Where a call stands in place of a potency, no number is given. Calls of active or inactive are those of the source. Unless noted, the call rests on the fitted dose curve.

Experiments:
[1] = Nuclear factor erythroid 2-related factor 2/antioxidant responsive element (Nrf2/ARE) small molecule agonists: qHTS cell viability counter screen in human keratinocytes (AID 1919968; active means well fitted curve in the direction sought with a large enough effect in the repeat runs; an effect the other way counts as inactive or inconclusive; further: nearly all actives have a fitted effect of over 55% in size; further: potency means the concentration at half of the fitted maximal effect)
In short: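 KeratinoSens cells (HaCaT keratinocytes stably carrying an ARE-luciferase reporter) were seeded at 1,500 cells/well and rested 5 h at 37 C/5% CO2. They were then exposed to compounds in DMSO for 23 h. Viability was read by CellTiter-Fluor fluorescence after 1 h.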

[2] = Nuclear factor erythroid 2-related factor 2/antioxidant responsive element (Nrf2/ARE) small molecule agonists: luciferase reporter gene qHTS assay in human keratinocytes (AID 1919969); further: nearly all actives have a fitted effect of over 35% in size
[3] = target: Gonadotropin-releasing hormone receptor (Homo sapiens) (UniProt P30968); experiment: Human gonadotropin-releasing hormone receptor (GnRHR) small molecule agonists, calcium flux assay in GnRHR-HEK293 cells (AID 1920063); further: nearly all actives have a fitted effect of over 35% in size; further: potency means the concentration at half of the fitted maximal effect
In short: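 HEK293 cells stably expressing human GnRHR were plated 18 h at 37 °C, loaded with calcium dye 1 h at 37 °C, then given compound in agonist mode; fluorescence (Ex/Em 480/540) read kinetically for 3 min at 1 s intervals.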

[4] = G protein-coupled receptor (GPCR) small molecule agonists, calcium flux assay: HEK293 wild type cell line counter screen (AID 1920065)
In short: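 Cells were plated and cultured 18 h at 37 C/5% CO2, then loaded with calcium dye for 1 h at 37 C. Compounds in DMSO were pin-transferred in agonist mode, and fluorescence (Ex/Em 480/540) was read kinetically for 3 min at 1 s intervals.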

[5] = p53 small molecule agonists, cell-based qHTS assay with rat liver microsomes (AID 1963578)
In short: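 Compound in DMSO added to p53RE-bla cells 5 h post-plating; rat microsomes/NADPH 0.5 mg/mL final; 16 h, 37 C; LiveBLAzer 2 h RT.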

[6] = target: 5-hydroxytryptamine receptor 2A (Homo sapiens) (UniProt P28223); experiment: 5-hydroxytryptamine receptor 2A (HTR2A) small molecule antagonists, cell-based qHTS assay (AID 1963586); further: nearly all actives have a fitted effect of over 45% in size
In short: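 Antagonist-mode intracellular calcium assay: DOI (4 nM) added after 5 min compound pre-incubation at room temperature to dye-loaded HTR2A-CHO cells. Fluorescence followed for 3 min, sampled every second.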

[7] = target: 5-hydroxytryptamine receptor 2A (Homo sapiens) (UniProt P28223); experiment: 5-hydroxytryptamine receptor 2A (HTR2A) small molecule agonists, cell-based qHTS assay (AID 1963587); further: nearly all actives have a fitted effect of over 30% in size; further: potency means the concentration at half of the fitted maximal effect
In short: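 Kinetic calcium-flux fluorescence (2 min, 1 sec intervals) after compound addition in agonist mode. HTR2A-CHO cells were cultured 18 h, then dye-loaded 1 h at 37 C.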

[8] = target: Muscarinic acetylcholine receptor M1 (Homo sapiens) (UniProt P11229); experiment: Cholinergic receptor muscarinic 1 (CHRM1) small molecule antagonists, cell-based qHTS assay (AID 1963588); further: nearly all actives have a fitted effect of over 40% in size; further: potency means the concentration at half of the fitted maximal effect
In short: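 CHRM1-CHO calcium-flux assay, antagonist mode. Cells were seeded 18 h, dye-loaded 1 h at 37 C and given compound for 5 min at RT, then acetylcholine was added at 50nM. FDSS fluorescence was read 3 min; 15 concentrations, three runs.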

[9] = target: D(2) dopamine receptor (Homo sapiens) (UniProt P14416); experiment: Dopamine D2 receptor (DRD2) small molecule agonists, cell-based qHTS assay (AID 1963594); further: nearly all actives have a fitted effect of over 35% in size
In short: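 cAMP accumulation in DRD2-HEK293 cells measured by HTRF after 1 h detection; compounds added 10 min before NKH477 (200nM […]) forskolin-analogue stimulation, 30 min at room temperature, with Ro20-1724 present at 0.1 mM final.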

[10] = target: KiSS-1 receptor (Homo sapiens) (UniProt Q969F8); experiment: Human kisspeptin (KISS1R) small molecule agonists, calcium flux assay in KISS1R-HEK293 cells (AID 1920064; active means well fitted curve in the direction sought with a large enough effect in the repeat runs; an effect the other way counts as inactive or inconclusive)
In short: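 HEK293 cells stably expressing human KISS1R were plated 18 h at 37 °C, loaded with calcium dye for 1 h at 37 °C, then given compound by pin tool. Fluorescence (Ex/Em 480/540) was read kinetically for 3 min.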

[11] = p53 small molecule agonists, cell-based qHTS assay with human liver microsomes: qHTS cell viability counter screen (AID 1963579); further: nearly all actives have a fitted effect of over 45% in size
In short: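 HLM-supplemented (0.5 mg/mL final) and NADPH-supplemented (0.5 mg/mL final) p53RE-bla cultures, 4,000 cells per well, were dosed with compounds in DMSO for 16 h at 37 C; luminescent ATP detection (CellTiter-Glo, 30 min, room temperature) quantified surviving cells.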

[12] = p53 small molecule agonists, cell-based qHTS assay: qHTS cell viability counter screen (AID 1963581); further: nearly all actives have a fitted effect of over 45% in size
In short: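 p53RE-bla HCT-116 cells were exposed to compounds for 16 h at 37 C; after the beta-lactamase FRET read in the same wells, CellTiter-Glo was added and luminescence (intracellular ATP) read after 30 min at room temperature.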

[13] = target: Muscarinic acetylcholine receptor M1 (Homo sapiens) (UniProt P11229); experiment: Cholinergic receptor muscarinic 1 (CHRM1) small molecule agonists, cell-based qHTS assay (AID 1963589); further: nearly all actives have a fitted effect of over 35% in size
In short: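 CHO cells stably expressing human CHRM1, seeded 18 h at 37 C/5% CO2, dye-loaded 1 h at 37 C, then given compound in agonist mode; intracellular calcium fluorescence read kinetically at 1 s intervals. Fifteen concentrations, three independent runs.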

[14] = cAMP Responsive Elements (CRE) small molecule agonists, cell-based qHTS assay (AID 1963590)
In short: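 CRE-bla HEK 293T cells in DMEM with 10% dialyzed FBS, NEAA, pyruvate and 25 mM HEPES were plated 18 h at 37 C/5% CO2, then exposed to compounds in DMSO for 3 h before LiveBLAzer B/G FRET substrate addition.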

[15] = cAMP Responsive Elements (CRE) small molecule antagonists, cell-based qHTS assay (AID 1963591; active means well fitted inhibition curve with a large enough effect in the signal ratio in the repeat runs, not every such curve was filed as active; the % refers to the signal ratio)
In short: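 CRE-bla HEK293T cells were plated 18 h at 37 °C/5% CO2, pinned with compound in DMSO, then stimulated with NKH477 at 0.25 uM final for 3 h. LiveBLAzer B/G FRET substrate was added and plates incubated 2 h at room temperature.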

[16] = target: Beta-2 adrenergic receptor (Homo sapiens) (UniProt P07550); experiment: Adrenergic beta2 receptor (ADRB2) small molecule antagonists, cell-based qHTS assay (AID 1963592); further: series mostly up to about 92 µM; nearly all actives have a fitted effect of over 50% in size
In short: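 Cells (CHO, stable ADRB2 overexpression) incubated 18-20hr at 37C; compounds added from DMSO; agonist mix (1nM isoproterenol, 100uM IBMX, 25uM Ro-20-1724) added; 0.5hr RT; d2-cAMP and anti-cAMP-cryptate added; 1hr RT; 665/615 nm read.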

[17] = target: D(2) dopamine receptor (Homo sapiens) (UniProt P14416); experiment: Dopamine D2 receptor (DRD2) small molecule antagonists, cell-based qHTS assay (AID 1963595; active means well fitted inhibition curve with a large enough effect in the signal ratio in the repeat runs, with a control signal flat; the % refers to the signal ratio)
In short: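 Human DRD2 antagonist qHTS measuring cAMP by HTRF. The cells are exposed to compound for 10 min, then to NKH477 (200 nM) and quinpirole (12 nM) for 30 min at RT, with Ro20-1724 (0.1 mM) present throughout.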

[18] = target: Beta-2 adrenergic receptor (Homo sapiens) (UniProt P07550); experiment: Adrenergic beta2 receptor (ADRB2) small molecule agonists, cell-based qHTS assay (AID 1963593);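 further: CHO cells stably overexpressing human ADRB2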
In short: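 CHO cells stably over-expressing ADRB2 were plated overnight at 37C, then dosed with compounds plus a stimulation mix containing 100uM IBMX and 25uM Ro-20-1724 for 0.5hr at room temperature. cAMP was measured by HTRF competition, 1hr.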

[19] = p53 small molecule agonists, cell-based qHTS assay with rat liver microsomes: qHTS cell viability counter screen (AID 1963580); further: nearly all actives have a fitted effect of over 45% in size
In short: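 Intracellular ATP, by CellTiter-Glo luminescence, defines viability. HCT-116 p53RE-bla cells, 4,000 per well, were compound-treated in the presence of rat liver microsomes and NADPH for 16 h at 37 C.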

[20] = p53 small molecule agonists, cell-based qHTS assay (AID 1963582; active means well fitted activation curve with a large enough effect in the signal ratio in the repeat runs, not every such curve was filed as active; the % refers to the signal ratio)
In short: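 p53RE-bla beta-lactamase reporter cells rested 5 h at 37 C/5% CO2, then received compounds in DMSO by pin transfer and were incubated 16 h at 37 C. LiveBLAzer B/G FRET substrate was loaded for 2 h at room temperature before fluorescence reading.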

Beta-2 adrenergic receptor (Homo sapiens), sequence (P07550 whole entry, looked up): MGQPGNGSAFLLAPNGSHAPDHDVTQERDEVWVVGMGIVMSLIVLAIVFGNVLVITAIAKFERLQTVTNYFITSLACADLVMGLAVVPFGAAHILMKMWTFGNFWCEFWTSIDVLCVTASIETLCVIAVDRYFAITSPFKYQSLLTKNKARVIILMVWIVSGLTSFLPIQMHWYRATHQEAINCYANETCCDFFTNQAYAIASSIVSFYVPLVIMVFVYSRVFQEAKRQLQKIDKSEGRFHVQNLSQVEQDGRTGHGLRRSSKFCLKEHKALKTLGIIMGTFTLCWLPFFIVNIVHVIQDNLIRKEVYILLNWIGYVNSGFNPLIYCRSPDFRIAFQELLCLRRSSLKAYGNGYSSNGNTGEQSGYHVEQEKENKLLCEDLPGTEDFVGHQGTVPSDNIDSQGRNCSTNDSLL
5-hydroxytryptamine receptor 2A (Homo sapiens), sequence (P28223 whole entry, looked up): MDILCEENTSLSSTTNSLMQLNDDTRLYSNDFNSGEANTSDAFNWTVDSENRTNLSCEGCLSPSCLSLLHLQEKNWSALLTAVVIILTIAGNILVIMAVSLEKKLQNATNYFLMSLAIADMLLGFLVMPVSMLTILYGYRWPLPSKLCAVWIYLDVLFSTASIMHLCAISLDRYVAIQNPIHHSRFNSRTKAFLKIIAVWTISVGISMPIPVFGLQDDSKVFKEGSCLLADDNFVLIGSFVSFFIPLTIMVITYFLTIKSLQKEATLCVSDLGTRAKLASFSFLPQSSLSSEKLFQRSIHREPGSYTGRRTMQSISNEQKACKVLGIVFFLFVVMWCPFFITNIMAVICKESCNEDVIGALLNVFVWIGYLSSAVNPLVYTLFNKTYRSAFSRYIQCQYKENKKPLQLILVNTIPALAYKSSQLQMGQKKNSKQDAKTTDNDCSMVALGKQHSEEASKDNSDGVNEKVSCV
Muscarinic acetylcholine receptor M1 (Homo sapiens), sequence (P11229 whole entry, looked up): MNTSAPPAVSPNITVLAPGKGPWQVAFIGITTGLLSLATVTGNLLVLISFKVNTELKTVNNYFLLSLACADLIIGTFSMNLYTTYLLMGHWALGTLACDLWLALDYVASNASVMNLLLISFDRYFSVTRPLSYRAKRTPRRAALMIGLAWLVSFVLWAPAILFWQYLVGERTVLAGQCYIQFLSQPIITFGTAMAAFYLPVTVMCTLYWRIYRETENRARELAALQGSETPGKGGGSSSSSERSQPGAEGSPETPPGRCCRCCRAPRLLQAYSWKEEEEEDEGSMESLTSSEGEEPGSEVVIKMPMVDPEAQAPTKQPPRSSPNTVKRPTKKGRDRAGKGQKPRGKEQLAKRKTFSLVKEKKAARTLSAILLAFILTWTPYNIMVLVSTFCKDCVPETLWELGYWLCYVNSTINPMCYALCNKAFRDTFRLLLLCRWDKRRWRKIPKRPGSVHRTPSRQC
KiSS-1 receptor (Homo sapiens), sequence (Q969F8 whole entry, looked up): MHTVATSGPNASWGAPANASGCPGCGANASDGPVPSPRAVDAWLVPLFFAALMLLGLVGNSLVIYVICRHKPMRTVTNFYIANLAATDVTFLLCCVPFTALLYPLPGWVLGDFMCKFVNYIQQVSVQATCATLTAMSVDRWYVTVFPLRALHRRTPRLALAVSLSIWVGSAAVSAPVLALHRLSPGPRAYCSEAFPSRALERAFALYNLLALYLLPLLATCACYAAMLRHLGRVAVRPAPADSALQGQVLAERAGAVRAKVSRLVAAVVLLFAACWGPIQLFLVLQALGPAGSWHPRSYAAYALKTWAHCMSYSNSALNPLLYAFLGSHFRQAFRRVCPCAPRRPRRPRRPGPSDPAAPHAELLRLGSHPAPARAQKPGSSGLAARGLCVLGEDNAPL
Gonadotropin-releasing hormone receptor (Homo sapiens), sequence (P30968 whole entry, looked up): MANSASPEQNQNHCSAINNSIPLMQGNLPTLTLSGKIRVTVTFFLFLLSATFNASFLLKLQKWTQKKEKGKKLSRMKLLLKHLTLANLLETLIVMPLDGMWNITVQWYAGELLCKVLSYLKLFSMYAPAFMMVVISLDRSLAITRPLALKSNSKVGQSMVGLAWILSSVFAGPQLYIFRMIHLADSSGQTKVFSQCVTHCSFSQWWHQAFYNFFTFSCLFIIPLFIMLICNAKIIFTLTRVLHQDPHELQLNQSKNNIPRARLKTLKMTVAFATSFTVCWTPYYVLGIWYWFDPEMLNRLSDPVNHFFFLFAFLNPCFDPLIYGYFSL
D(2) dopamine receptor (Homo sapiens), sequence (P14416 whole entry, looked up): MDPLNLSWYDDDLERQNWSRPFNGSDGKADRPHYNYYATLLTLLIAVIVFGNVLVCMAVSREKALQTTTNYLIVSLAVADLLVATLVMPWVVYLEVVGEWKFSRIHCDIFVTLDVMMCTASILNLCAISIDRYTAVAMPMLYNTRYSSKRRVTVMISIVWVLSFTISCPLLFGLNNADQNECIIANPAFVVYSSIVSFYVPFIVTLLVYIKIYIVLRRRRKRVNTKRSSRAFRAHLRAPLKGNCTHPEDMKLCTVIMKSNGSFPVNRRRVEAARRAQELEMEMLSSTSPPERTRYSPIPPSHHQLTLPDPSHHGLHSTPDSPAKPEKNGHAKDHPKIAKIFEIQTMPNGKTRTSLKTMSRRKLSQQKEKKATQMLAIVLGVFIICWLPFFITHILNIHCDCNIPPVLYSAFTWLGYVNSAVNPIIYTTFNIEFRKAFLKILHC

SMILES	Potency [1]	Potency [2]	Potency [3]	Potency [4]	Potency [5]	Potency [6]	Potency [7]	Potency [8]	Potency [9]	Potency [10]	Potency [11]	Potency [12]	Potency [13]	Potency [14]	Potency [15]	Potency [16]	Potency [17]	Potency [18]	Potency [19]	Potency [20]
CCCOc1sc(C(=O)N2CCC(c3cc(CN)ccc3F)CC2)c(C)c1Br	17.7 µM (active)	inactive	35.7 µM (active)	inactive	inactive	inactive	50.4 µM (active)	inactive	inactive											
Cc1ncc(COP(=O)(O)O)c(C=O)c1O	inactive	inactive	inactive			inactive	inactive	inactive	inactive	inactive	inactive	inactive	inactive	inactive	inactive	inactive	inactive			
Cc1cc(C2CCCCC2)n(O)c(=O)c1	13.3 µM (active)	inactive	inactive	inactive	inactive				inactive			inactive		inactive		inactive		inactive		
CC(C)Nc1ccc(NC(C)C)c2c1C(=O)c1ccccc1C2=O	inactive	inactive	inactive	inactive	inactive		inactive	inactive			inactive		inactive	inactive	inactive	inactive	inactive	inactive	inactive	inactive
CC(N)=O	inactive	inactive	inactive			inactive	inactive	inactive	inactive	inactive		inactive		inactive	inactive		inactive		inactive	
[Ca+2]	inactive	inactive	inactive			inactive	inactive	inactive	inactive	inactive	inactive		inactive	inactive	inactive	inactive	inactive	inactive	inactive	
COc1ccnc(CS(=O)c2nc3cc(OC(F)F)ccc3[nH]2)c1OC (stereo not drawn)	inactive	inactive	inactive						inactive	inactive	inactive			inactive		inactive	inactive	inactive	inactive	
Fc1ccccc1	inactive	inactive	inactive					inactive	inactive	inactive	inactive		inactive	inactive		inactive	inactive	inactive	inactive	
CC(=O)OC/C=C(/C)CCC=C(C)C	inactive	inactive	inactive	inactive	inactive	inactive		inactive	inactive		inactive	inactive	inactive	inactive	inactive	inactive	inactive	inactive	inactive	inactive
C[C@@H](C1=C(CCN(C)C)Cc2ccccc21)c1ccccn1	inactive	inactive	inactive				inactive			inactive			inactive	inactive	inactive	inactive	inactive		inactive	
CCn1nc(C)c2c1C(=O)NCC(c1ccc(O)cc1)=N2	inactive	inactive	inactive	inactive	inactive	inactive	inactive	inactive	inactive		inactive	inactive		inactive				inactive	inactive	inactive
CCOC(=O)Nc1ccc2c(c1)N(C(=O)CCN1CCOCC1)c1ccccc1S2	inactive	inactive	inactive	inactive	inactive		inactive	0.918 µM (active)	inactive		inactive	inactive	inactive			inactive	inactive	inactive	inactive	inactive
